This note sets out measurements from ChEMBL document CHEMBL1961873, “Compounds: GSK PKIS; Assays: Nanosyn kinase panel” (2012).

Several values for one entry are separate records, joined by “and”; a condition that tells them apart may be missing. Equal values may be shown once.
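Further: values are mean inhibition of p70S6K1, measured as part of the GSK PKIS panel.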

Ribosomal protein S6 kinase beta-1 (Homo sapiens), sequence (P23443 whole entry, looked up): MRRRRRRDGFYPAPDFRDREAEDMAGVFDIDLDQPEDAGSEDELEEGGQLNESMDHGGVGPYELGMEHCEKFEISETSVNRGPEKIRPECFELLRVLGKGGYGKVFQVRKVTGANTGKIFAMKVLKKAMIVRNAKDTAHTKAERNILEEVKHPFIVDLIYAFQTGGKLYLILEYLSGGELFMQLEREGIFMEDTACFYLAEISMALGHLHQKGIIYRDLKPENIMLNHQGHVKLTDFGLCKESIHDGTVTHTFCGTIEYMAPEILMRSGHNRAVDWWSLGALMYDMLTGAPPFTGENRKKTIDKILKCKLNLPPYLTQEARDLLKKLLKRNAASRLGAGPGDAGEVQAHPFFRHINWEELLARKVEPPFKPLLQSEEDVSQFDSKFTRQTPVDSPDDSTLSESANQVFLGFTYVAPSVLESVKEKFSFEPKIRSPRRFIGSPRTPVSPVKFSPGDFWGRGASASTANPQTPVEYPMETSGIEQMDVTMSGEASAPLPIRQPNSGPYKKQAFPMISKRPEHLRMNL

The experiment concerns the target Ribosomal protein S6 kinase beta-1 (Homo sapiens) (UniProt P23443). To be noted: at 1 µM.
What is called inhibition is the relative decrease from the control value, in per cent. In the case of `Nc1nonc1-c1nc2cnccc2n1C1CC1`, the inhibition is 89.3% and 88.8%.

In the case of `NS(=O)(=O)c1cccc(N/C=C2\C(=O)Nc3ccccc32)c1`, the inhibition was found to be 8%.

For `CC1=C(C(=O)Nc2ccc3[nH]ncc3c2)C(c2ccc(F)cc2)N=C(c2ccc(C(F)(F)F)nc2)N1` (stereo unspecified), the inhibition was 7.4%.

Consider `CNC(=O)c1cncc(/C=C/c2ccccc2C)c1`, for which the inhibition was 1.97%.

In the case of `CN1CCC(C(=O)Nc2n[nH]c3nc(-c4ccc(O)cc4)c(Br)cc23)CC1`, the inhibition is 2.58% and -0.02%.

On to `Cc1cc(O)cc(C)c1/C=C/c1cncc(C(N)=O)c1`, for which the inhibition stood at 0.31%.

As to `CS(=O)(=O)Nc1ccc(-c2cc(-c3ccccc3)cc(C(N)=O)c2N)cc1`, the inhibition was determined as 0.07%.

Turning to `CS(=O)(=O)CCNCc1ccc(-c2ccc3ncnc(Nc4ccc(OCc5ccccc5)cc4)c3c2)o1`, the inhibition is 2.62%.

Consider `CCOc1ccc2c(-c3ccnc(Nc4cc(OC)cc(C(F)(F)F)c4)n3)cnn2n1`, for which the inhibition stood at 0.73%.

For `Cc1cc(O)cc(C)c1/C=C/c1cncc(C(=O)OC(C)(C)C)c1`, the inhibition was 0.31%.

Regarding `O=C1Nc2ccccc2/C1=C1\CCc2cc(O)ccc21`, the inhibition came to 11.6%.

Consider `CCS(=O)(=O)c1ccc(OC)c(Nc2ncc(-c3cccc(F)c3)o2)c1`, for which the inhibition was found to be 5.19%.

Take `COc1cccc(Nc2nccc(-c3cnn4ncccc34)n2)c1`: the inhibition is 3.93%.

Regarding `Nc1ncnc2occ(-c3ccc(NC(=O)Nc4cc(C(F)(F)F)ccc4F)cc3)c12`, the inhibition is 77.4% and 70.2%.

For `O=C(Nc1n[nH]c2nnc(-c3cccnc3)cc12)C1CC1`, the inhibition came out at 0.25%.

In the case of `O=C(O[C@H]1CN[C@H](C#Cc2cc3ncnc(Nc4ccc5c(cnn5Cc5ccccc5)c4)c3s2)C1)N1CCOCC1`, the inhibition is -1.65%.

Turning to `COc1cc(N2CCN(C(C)C)CC2)ccc1Nc1nc(Nc2cccc3ncccc23)c2cc[nH]c2n1`, the inhibition amounted to 2.23%.

In the case of `CS(=O)(=O)CCNCc1ccoc1-c1ccc2ncnc(Nc3ccc(OCc4ccccc4)cc3)c2c1`, the inhibition was -1.32%.

As for `CCN1CCC(C(=O)Nc2n[nH]c3nnc(-c4cccc(F)c4F)cc23)CC1`, the inhibition is -1.27%.

Consider `COc1ccc(-c2nn3ncccc3c2-c2ccnc(Nc3ccc(F)c(F)c3)n2)cc1`, for which the inhibition came out at 2.58%.

With `CCS(=O)(=O)c1ccc(OC)c(Nc2ncc(-c3cccc(C(C)=O)c3)o2)c1`, the inhibition is 2.57%.

As to `c1cnn2ncc(-c3ccnc(NCCCN4CCOCC4)n3)c2c1`, the inhibition came out at 2.73%.

For `CN(C)CCNC(=O)Nc1ccc(N(C)c2ccnc(Nc3ccc(CS(C)(=O)=O)cc3)n2)cc1`, the inhibition is 1.94%.

With `CCn1c(-c2nonc2N)nc2cncc(C(=O)NCCNC)c21`, the inhibition is 78.2%.

Regarding `COc1cc(N2CCN(C(C)C)CC2)ccc1Nc1nc(Nc2cccc(F)c2C(=O)O)c2cc[nH]c2n1`, the inhibition was 2.81%.

In the case of `COC(=O)Nc1nc2cc(Oc3ccc(NC(=O)Nc4ccccc4)cc3)ccc2[nH]1`, the inhibition is 3.12%.

Turning to `NC(=O)c1ccc2c(-c3ccnc(NCCCO)n3)c(-c3ccc(F)cc3)nn2c1`, the inhibition is 1.46%.

Take `CS(=O)(=O)Nc1ccc(-c2ccc3c(NC(=O)C4CC4)n[nH]c3c2)cc1`: the inhibition was found to be 2.83%.

As to `COC(=O)Nc1nc2ccc(Oc3ccc(NC(=O)Nc4cc(C(F)(F)F)ccc4F)cc3)cc2s1`, the inhibition was determined as 23.2%.

In the case of `COc1ccccc1-c1cc(/C=C2\C(=O)Nc3ncc(Br)cc32)cc(Br)c1O`, the inhibition came out at 2.75%.

As to `Cc1nnc(-c2cccc(-c3ccc(C(=O)NCC4CC4)cc3)c2)o1`, the inhibition worked out at 3.46%.
